Measured values: ChEMBL document CHEMBL2218924, “A broad activity screen in support of a chemogenomic map for kinase signalling research and drug discovery” (Biochem J, 2013)

What follows are compounds tested against G protein-coupled receptor kinase 5 (Homo sapiens) (UniProt P34947). Settings: at 10 µM.
G protein-coupled receptor kinase 5 (Homo sapiens), sequence (P34947 whole entry, looked up): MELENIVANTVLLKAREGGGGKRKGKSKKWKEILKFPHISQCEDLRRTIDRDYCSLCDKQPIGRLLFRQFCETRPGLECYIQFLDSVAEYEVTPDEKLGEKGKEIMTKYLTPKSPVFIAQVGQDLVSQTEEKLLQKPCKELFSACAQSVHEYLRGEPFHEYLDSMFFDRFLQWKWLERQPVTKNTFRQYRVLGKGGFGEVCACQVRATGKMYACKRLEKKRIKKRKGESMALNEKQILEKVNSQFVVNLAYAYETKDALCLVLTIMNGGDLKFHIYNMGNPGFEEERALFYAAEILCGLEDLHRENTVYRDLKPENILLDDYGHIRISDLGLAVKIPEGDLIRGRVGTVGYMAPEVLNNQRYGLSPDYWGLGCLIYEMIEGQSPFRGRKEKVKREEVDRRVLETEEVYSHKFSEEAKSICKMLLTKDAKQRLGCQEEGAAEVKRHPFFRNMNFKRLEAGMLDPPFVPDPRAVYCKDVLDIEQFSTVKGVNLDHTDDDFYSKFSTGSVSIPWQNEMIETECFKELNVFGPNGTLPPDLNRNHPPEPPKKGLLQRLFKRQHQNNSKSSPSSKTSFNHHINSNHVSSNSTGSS

Row | SMILES | residual activity
1 | O=C1NC(=O)C(c2cn(CCCn3ccnc3)c3ccccc23)=C1Nc1ccccc1 | 30%
2 | O=c1c(-c2ccc(F)cc2)c(-c2ccncc2)[nH]n1-c1ccc(Cl)cc1 | 100%
3 | CC(C)[C@H](CO)Nc1nc(Nc2cc(N)cc(Cl)c2)c2ncn(C(C)C)c2n1 | 44%
4 | N#Cc1c(NC(=O)c2cccc3ccccc23)sc2c1CCCC2 | 98%
5 | CCCCc1c(-c2ccc(O)cc2)[nH]c2nccnc12 | 90%
6 | CC(C)(C)c1nc2c3ccc(F)cc3c3c(=O)[nH]ccc3c2[nH]1 | 66%
7 | NCCNc1ncc(C(N)=O)c(Nc2cccc(C(F)(F)F)c2)n1 | 79%
8 | CC(C)(C)n1nc(Cc2cccc3ccccc23)c2c(N)ncnc21 | 96%
9 | CSc1nc(-c2ccc(F)cc2)c(-c2ccnc(NC(C)c3ccccc3)c2)[nH]1 (stereo not given) | 91%
10 | O=C(Nc1nc2ccccc2n1CCN1CCOCC1)c1cccc([N+](=O)[O-])c1 | 85%
11 | COc1ccc2c(c1)c(C1=C(c3c[nH]c4ccccc34)C(=O)NC1=O)cn2CCCN(C)C | 51%

Each compound was assayed against G protein-coupled receptor kinase 6 (Homo sapiens) (UniProt P43250). Settings: at 10 µM.
G protein-coupled receptor kinase 6 (Homo sapiens), sequence (P43250 whole entry, looked up): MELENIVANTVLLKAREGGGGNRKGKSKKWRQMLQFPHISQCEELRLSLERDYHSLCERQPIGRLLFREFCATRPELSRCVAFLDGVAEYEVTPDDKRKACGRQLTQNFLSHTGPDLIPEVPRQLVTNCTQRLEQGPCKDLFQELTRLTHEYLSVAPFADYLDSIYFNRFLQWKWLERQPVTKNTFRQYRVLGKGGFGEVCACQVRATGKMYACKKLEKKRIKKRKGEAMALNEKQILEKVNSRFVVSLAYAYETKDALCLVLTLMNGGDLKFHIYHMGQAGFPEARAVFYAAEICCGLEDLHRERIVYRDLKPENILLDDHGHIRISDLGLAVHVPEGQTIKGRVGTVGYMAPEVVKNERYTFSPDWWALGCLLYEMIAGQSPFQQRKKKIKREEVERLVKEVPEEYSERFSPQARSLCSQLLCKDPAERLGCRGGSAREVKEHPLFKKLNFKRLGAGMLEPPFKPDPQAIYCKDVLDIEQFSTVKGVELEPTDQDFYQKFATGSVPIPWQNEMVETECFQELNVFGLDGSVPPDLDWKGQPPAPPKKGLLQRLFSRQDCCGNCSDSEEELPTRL

Row | SMILES | residual activity
12 | NC(=O)c1ccc(-c2nc(-c3ccc4c(c3)OCCO4)c(-c3ccccn3)[nH]2)cc1 | 88%
13 | O=C1NC(=O)C(c2cn(CCCn3ccnc3)c3ccccc23)=C1Nc1ccccc1 | 59%
14 | O=S(=O)(NCCNC/C=C/c1ccc(Br)cc1)c1cccc2cnccc12 | 81%
15 | COc1ccc(Cl)cc1NC(=O)Nc1cc(C)nc2ccccc12 | 92%
16 | O=c1c(-c2ccc(F)cc2)c(-c2ccncc2)[nH]n1-c1ccc(Cl)cc1 | 100%
17 | NC(=O)c1cccc(-c2cc(Nc3ccc(OC(F)(F)F)cc3)ncn2)c1 | 100%
18 | Nc1ncnc2c1cnn2-c1ccccc1 | 93%
19 | CC(C)[C@H](CO)Nc1nc(Nc2cc(N)cc(Cl)c2)c2ncn(C(C)C)c2n1 | 40%
20 | CCN1/C(=C/C(C)=O)Sc2ccc(OC)cc21 | 79%
21 | N#Cc1c(NC(=O)c2cccc3ccccc23)sc2c1CCCC2 | 90%
22 | CCCCc1c(-c2ccc(O)cc2)[nH]c2nccnc12 | 90%
23 | COc1cc2c(cc1OC)-c1n[nH]c(Nc3cccc(F)c3)c1C2 | 81%
24 | O=C(c1ccccc1)c1ccc(N2CCOCC2)cc1O | 88%
25 | CC(C)(C)c1nc2c3ccc(F)cc3c3c(=O)[nH]ccc3c2[nH]1 | 68%
26 | O=c1cc(N2CCOCC2)oc2c(-c3ccccc3)cccc12 | 77%
27 | NCCNc1ncc(C(N)=O)c(Nc2cccc(C(F)(F)F)c2)n1 | 73%

Each compound was assayed against T1, Rhodopsin kinase GRK7 (Homo sapiens) (UniProt Q8WTQ7). Settings: at 1 µM.
T1 sequence (whole entry): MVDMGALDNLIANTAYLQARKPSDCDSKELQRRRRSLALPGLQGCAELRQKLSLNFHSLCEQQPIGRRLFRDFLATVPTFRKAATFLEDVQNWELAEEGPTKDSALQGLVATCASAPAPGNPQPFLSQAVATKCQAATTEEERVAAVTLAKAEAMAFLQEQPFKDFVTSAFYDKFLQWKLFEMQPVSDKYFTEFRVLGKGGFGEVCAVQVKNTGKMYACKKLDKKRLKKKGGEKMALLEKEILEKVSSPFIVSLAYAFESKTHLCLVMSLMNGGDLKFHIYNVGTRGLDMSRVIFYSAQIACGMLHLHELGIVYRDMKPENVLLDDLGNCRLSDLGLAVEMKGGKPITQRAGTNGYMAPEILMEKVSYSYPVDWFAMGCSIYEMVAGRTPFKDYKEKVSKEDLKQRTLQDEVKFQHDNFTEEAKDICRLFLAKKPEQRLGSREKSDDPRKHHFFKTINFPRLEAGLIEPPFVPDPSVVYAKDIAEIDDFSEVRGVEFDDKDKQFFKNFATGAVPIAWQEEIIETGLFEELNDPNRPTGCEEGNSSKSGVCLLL

Row | SMILES | residual activity
28 | COc1cc2ncnc(Nc3cccc(Cl)c3)c2cc1OC | 106%
29 | O=C1NC(=O)C(c2cn(CCCn3ccnc3)c3ccccc23)=C1Nc1ccccc1 | 75%
30 | COc1ccc(Cl)cc1NC(=O)Nc1cc(C)nc2ccccc12 | 99%
31 | O=C1Nc2ccccc2/C1=C\c1c(Cl)[nH]c2ccccc12 | 99%
32 | CC(C)[C@H](CO)Nc1nc(Nc2cc(N)cc(Cl)c2)c2ncn(C(C)C)c2n1 | 58%
33 | CCCCc1c(-c2ccc(O)cc2)[nH]c2nccnc12 | 86%
34 | CC(C)(C)n1nc(Cc2cccc3ccccc23)c2c(N)ncnc21 | 98%
35 | Oc1cccc(-c2nc(N3CCOCC3)c3oc4ncccc4c3n2)c1 | 93%
